{"source": "PubChem BioAssay (EPA / NIEHS)", "note": "Results filed as inconclusive are left out. Calls of active or inactive are those of the source. Rule for the calls: active = hit-call score of the fitted dose curve at least 0.9, where 1 is the maximum; inconclusive = response in the unintended direction; inactive = score below 0.9."}
{"assay": "Tanguay_ZF_120hpf_AXIS_legacy: (Legacy) Oregon State University Tanguay Lab 120 Hour Post-fertilization zebrafish Assay for Body Axis Malformation (AID 2283635);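 for AC50: potency for an increased fraction of larvae scored with body axis malformation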", "procedure,_shortened": "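Chorion is removed with pronase at 4 hpf, then single 6 hpf embryos are dosed (final DMSO 0.64%) and held statically at 28C in sealed, foil-covered plates. At 120 hpf body axis malformation is recorded as present or absent.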"}
{"compound": "O=C(O)Cc1ccccc1Nc1c(Cl)cccc1Cl", "outcome": "inactive"}
{"compound": "CC1(C)CC(N=C=O)CC(C)(CN=C=O)C1", "note": "(stereo not drawn)", "outcome": "inactive"}
{"compound": "CC(C)c1ccc(C(=O)N=C(N)N)cc1S(C)(=O)=O", "outcome": "inactive"}
{"compound": "Cc1ccc(C(C)C)c(O)c1", "outcome": "inactive"}
{"compound": "O=c1[nH]cc(F)c(=O)[nH]1", "outcome": "inactive"}
{"compound": "Cc1oc(-c2ccccc2)nc1CCOc1cccc2c1ccn2CCC(=O)O", "outcome": "inactive"}
{"compound": "Cc1c(C(=O)O)c(O)cc2c1C(=O)c1c(O)c([C@@H]3O[C@H](CO)[C@@H](O)[C@H](O)[C@H]3O)c(O)c(O)c1C2=O", "outcome": "inactive"}
{"compound": "CCOc1ccc2c(c1)C(C)=CC(C)(C)N2", "outcome": "inactive"}
{"compound": "COc1cc(C=O)ccc1O", "AC50": "49.2 µM (active)"}
{"compound": "CCCCCCOCCO", "outcome": "inactive"}
{"compound": "COc1ccc2c(c1)c(CC(=O)O)c(C)n2C(=O)c1ccc(Cl)cc1", "outcome": "inactive"}
{"compound": "COCCOCCOC", "outcome": "inactive"}
{"compound": "CNC(=O)[C@H]1O[C@@H](n2cnc3c(NCc4cc(Cl)ccc4OCc4cc(C)no4)ncnc32)[C@H](O)[C@@H]1N", "outcome": "inactive"}
{"compound": "COC(=O)c1ccc(O)cc1", "outcome": "inactive"}
{"compound": "CC(=O)OC/C=C(\\C)CCC=C(C)C", "outcome": "inactive"}
{"compound": "CN[C@H]1CC[C@@H](c2ccc(Cl)c(Cl)c2)c2ccc(S(N)(=O)=O)cc21", "outcome": "inactive"}
{"compound": "Cc1ccc(N(C)C)cc1", "outcome": "inactive"}
{"compound": "O=C(N[C@@H](Cc1ccccc1)[C@@H](O)C(=O)N1C[C@@H](O)[C@@H](O)C1)c1cc2cc(Cl)ccc2[nH]1", "outcome": "inactive"}
{"compound": "O=c1c(O)c(-c2ccc(O)c(O)c2)oc2cc(O)cc(O)c12", "outcome": "inactive"}
{"compound": "CCCCCCCCCCO", "outcome": "inactive"}
{"compound": "Cc1ccc(C)c(C)c1", "outcome": "inactive"}
{"compound": "CC1=C(/C=C/C(C)=C/C=C/C(C)=C/CO)C(C)(C)CCC1", "outcome": "inactive"}
{"compound": "CCOC(=O)CCC(=O)OCC", "outcome": "inactive"}
{"compound": "CCCCCCCCCCCC(=O)OC", "outcome": "inactive"}
{"compound": "CNCc1cc(F)ccc1Oc1ccc(Cl)c(Cl)c1", "outcome": "inactive"}
{"assay": "Tanguay_ZF_120hpf_EYE_legacy: (Legacy) Oregon State University Tanguay Lab 120 Hour Post-fertilization zebrafish Assay for Eye Malformation (AID 2283636);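 note: binary presence or absence of eye malformation scored by brightfield in 120 hpf larvae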", "procedure,_shortened": "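Dechorionated Tropical 5D zebrafish embryos, one per well from 6 hpf, static exposure to 120 hpf at 28C, 0.64% DMSO. Eye malformation scored present/absent by brightfield; dead embryos not scored.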"}
{"compound": "Nc1nc(N)c2nc(CNc3ccc(C(=O)N[C@@H](CCC(=O)O)C(=O)O)cc3)cnc2n1", "outcome": "inactive"}
{"compound": "O=C(O)Cc1ccccc1Nc1c(Cl)cccc1Cl", "outcome": "inactive"}
{"compound": "CC(C)c1ccc(C(=O)N=C(N)N)cc1S(C)(=O)=O", "outcome": "inactive"}
{"compound": "Cc1ccc(C(C)C)c(O)c1", "outcome": "inactive"}
{"compound": "O=c1[nH]cc(F)c(=O)[nH]1", "outcome": "inactive"}
{"compound": "Cc1c(C(=O)O)c(O)cc2c1C(=O)c1c(O)c([C@@H]3O[C@H](CO)[C@@H](O)[C@H](O)[C@H]3O)c(O)c(O)c1C2=O", "outcome": "inactive"}
{"compound": "CCOc1ccc2c(c1)C(C)=CC(C)(C)N2", "outcome": "inactive"}
{"compound": "COc1cc(C=O)ccc1O", "AC50": "60.5 µM (active)"}
{"compound": "CCCCCCOCCO", "outcome": "inactive"}
{"compound": "COc1ccc2c(c1)c(CC(=O)O)c(C)n2C(=O)c1ccc(Cl)cc1", "outcome": "inactive"}
{"compound": "COCCOCCOC", "outcome": "inactive"}
{"compound": "COC(=O)c1ccc(O)cc1", "outcome": "inactive"}
{"compound": "CC(=O)OC/C=C(\\C)CCC=C(C)C", "outcome": "inactive"}
{"compound": "Cc1ccc(N(C)C)cc1", "outcome": "inactive"}
{"compound": "c1cc(-c2ccncc2)ccn1", "outcome": "inactive"}
{"compound": "O=C(N[C@@H](Cc1ccccc1)[C@@H](O)C(=O)N1C[C@@H](O)[C@@H](O)C1)c1cc2cc(Cl)ccc2[nH]1", "outcome": "inactive"}
{"compound": "CCCCCCCCCCO", "outcome": "inactive"}
{"compound": "Cc1ccc(C)c(C)c1", "outcome": "inactive"}
{"compound": "CC1=C(/C=C/C(C)=C/C=C/C(C)=C/CO)C(C)(C)CCC1", "outcome": "inactive"}
{"compound": "CCOC(=O)CCC(=O)OCC", "outcome": "inactive"}
{"compound": "Clc1cc(Cl)c(Cl)cc1Cl", "outcome": "inactive"}
{"compound": "CCCCCCCCCCCC(=O)OC", "outcome": "inactive"}
{"assay": "Tanguay_ZF_120hpf_SNOU_legacy: (Legacy) Oregon State University Tanguay Lab 120 Hour Post-fertilization zebrafish Assay for Snout Malformation (AID 2283637)", "procedure,_shortened": "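Dechorionated tropical 5D wild-type zebrafish embryos exposed statically from 6 to 120 hpf at 28C, one per well, in 0.64% DMSO. Snout malformation scored as present/absent by brightfield at 120 hpf; dead embryos not scored.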"}
{"compound": "Nc1nc(N)c2nc(CNc3ccc(C(=O)N[C@@H](CCC(=O)O)C(=O)O)cc3)cnc2n1", "outcome": "inactive"}
{"compound": "O=C(O)Cc1ccccc1Nc1c(Cl)cccc1Cl", "outcome": "inactive"}
{"compound": "CC1(C)CC(N=C=O)CC(C)(CN=C=O)C1", "note": "(stereo not drawn)", "outcome": "inactive"}
{"compound": "CC(C)c1ccc(C(=O)N=C(N)N)cc1S(C)(=O)=O", "outcome": "inactive"}
{"compound": "Cc1ccc(C(C)C)c(O)c1", "outcome": "inactive"}
{"compound": "O=c1[nH]cc(F)c(=O)[nH]1", "outcome": "inactive"}
{"compound": "Cc1oc(-c2ccccc2)nc1CCOc1cccc2c1ccn2CCC(=O)O", "outcome": "inactive"}
{"compound": "Cc1c(C(=O)O)c(O)cc2c1C(=O)c1c(O)c([C@@H]3O[C@H](CO)[C@@H](O)[C@H](O)[C@H]3O)c(O)c(O)c1C2=O", "outcome": "inactive"}
{"compound": "CCOc1ccc2c(c1)C(C)=CC(C)(C)N2", "AC50": "19.4 µM (active)"}
{"compound": "COc1cc(C=O)ccc1O", "AC50": "36.6 µM (active)"}
{"compound": "CCCCCCOCCO", "outcome": "inactive"}
{"compound": "COc1ccc2c(c1)c(CC(=O)O)c(C)n2C(=O)c1ccc(Cl)cc1", "outcome": "inactive"}
{"compound": "COCCOCCOC", "outcome": "inactive"}
{"compound": "CNC(=O)[C@H]1O[C@@H](n2cnc3c(NCc4cc(Cl)ccc4OCc4cc(C)no4)ncnc32)[C@H](O)[C@@H]1N", "outcome": "inactive"}
{"compound": "COC(=O)c1ccc(O)cc1", "outcome": "inactive"}
{"compound": "CC(=O)OC/C=C(\\C)CCC=C(C)C", "outcome": "inactive"}
{"compound": "CN[C@H]1CC[C@@H](c2ccc(Cl)c(Cl)c2)c2ccc(S(N)(=O)=O)cc21", "outcome": "inactive"}
{"compound": "Cc1ccc(N(C)C)cc1", "outcome": "inactive"}
{"compound": "c1cc(-c2ccncc2)ccn1", "outcome": "inactive"}
{"compound": "O=C(N[C@@H](Cc1ccccc1)[C@@H](O)C(=O)N1C[C@@H](O)[C@@H](O)C1)c1cc2cc(Cl)ccc2[nH]1", "outcome": "inactive"}
{"compound": "O=c1c(O)c(-c2ccc(O)c(O)c2)oc2cc(O)cc(O)c12", "outcome": "inactive"}
{"compound": "CCCCCCCCCCO", "outcome": "inactive"}
{"compound": "CC1=C(/C=C/C(C)=C/C=C/C(C)=C/CO)C(C)(C)CCC1", "outcome": "inactive"}
{"compound": "CCOC(=O)CCC(=O)OCC", "outcome": "inactive"}
{"compound": "CCCCCCCCCCCC(=O)OC", "outcome": "inactive"}
{"compound": "CNCc1cc(F)ccc1Oc1ccc(Cl)c(Cl)c1", "outcome": "inactive"}
